Data published in PubChem BioAssay (NCATS).
Records with an inconclusive call do not appear. Active and inactive are the calls of the source. The call rests on the fitted dose curve; in most records, active means well fitted inhibition curve with a large enough effect; inconclusive means small, poorly fitted or top-dose-only effect; inactive means flat fitted curve, though single readings scatter. Peptide text beside a SMILES is read from it.

What was measured:
Test in all cases: qHTS profiling for inhibitors of Plasmodium falciparum proliferation (AID 504749); further: nearly all actives have a fitted effect of over 60% in size
Details in all cases: P. falciparum in erythrocytes, SYBR Green DNA, 72 h; series mostly up to 28.7 µM
CP286 = system: CP286
In short: (§1)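 In a 72 h erythrocytic culture (37 C, humidified, 5% CO2) at 2.5% hematocrit and 0.3% starting parasitemia, compounds were tested; SYBR Green I in detergent lysis buffer stained parasite DNA overnight.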

CP291 = system: CP291
In short: as §1

CP297 = system: CP297
In short: as §1

CP305 = system: CP305
In short: as §1

CP315 = system: CP315
In short: as §1

CP325 = system: CP325
In short: as §1

CP329 = system: CP329
In short: as §1

CP335 = system: CP335
In short: as §1

DFO2036 = system: DFO2036
In short: as §1

DIV14 = system: DIV14
In short: as §1

Measured: Potency
Potency means the concentration at half of the fitted maximal effect.

COc1cc(OC)c(C(=O)CCCN2CCCC2)c(OC)c1
inactive: all assays above

CC1(C)NC(=O)N(c2ccc([N+](=O)[O-])c(C(F)(F)F)c2)C1=O
inactive: all assays above

COC(=O)[C@H](Cc1ccccc1)NC(=O)[C@@H](N)CC(=O)O (H-Asp-Phe-OMe)
inactive: all assays above

CN(C)C(=O)COC(=O)Cc1ccc(OC(=O)c2ccc(N=C(N)N)cc2)cc1
inactive: all assays above

Nc1ccc(S(N)(=O)=O)cc1
inactive: all assays above

CCN(CC)CCOc1ccc(Cc2ccccc2)cc1
not listed: DIV14
inactive: all other assays above

O=C(NCCO[N+](=O)[O-])c1cccnc1
inactive: all assays above

Cc1ccc(C)c(OCCCC(C)(C)C(=O)O)c1
inactive: all assays above

O=P(O)(O)C(O)(Cn1ccnc1)P(=O)(O)O
inactive: all assays above

O=c1oc2cc(O)ccc2s1
not listed: DIV14
inactive: all other assays above

Nc1ccn([C@@H]2O[C@H](CO)[C@@H](O)C2O)c(=O)n1 (some centres undefined)
inactive: all assays above

CC(C)[C@H](N)C(=O)OCCOCn1cnc2c(=O)[nH]c(N)nc21
inactive: all assays above

Nc1cccc2c1CN(C1CCC(=O)NC1=O)C2=O (centres undefined)
inactive: all assays above

C[C@H](Cn1cnc2c(N)ncnc21)OCP(=O)(O)O
inactive: all assays above

CCC(C)(Oc1ccc(C2(c3ccc(OC(C)(CC)C(=O)O)cc3)CCCCC2)cc1)C(=O)O (centres undefined)
inactive: all assays above

Cc1cccc(C)c1OCC(=O)N[C@@H](Cc1ccccc1)[C@@H](O)C[C@H](Cc1ccccc1)NC(=O)[C@H](C(C)C)N1CCCNC1=O
active: CP286 7.08 µM | CP291 13.5 µM | CP297 4.26 µM | CP305 13.5 µM | CP315 6.75 µM | CP325 13.5 µM | CP329 12 µM | CP335 4.78 µM | DFO2036 3.98 µM | DIV14 1.9 µM

COC(=O)C1=C(C)NC(C)=C(C(=O)OCCCN2CCC(c3ccccc3)(c3ccccc3)CC2)C1c1cccc([N+](=O)[O-])c1 (centres undefined)
active: CP286 2.82 µM | CP291 6.75 µM | CP297 4.78 µM | CP305 7.57 µM | CP315 9.53 µM | CP325 6.01 µM | CP329 8.49 µM | CP335 4.26 µM | DFO2036 7.94 µM | DIV14 3.38 µM

C[C@]12CCC(=O)C=C1CC[C@@H]1[C@H]2[C@@H](O)C[C@@]2(C)[C@H]1CC[C@]2(O)C(=O)CO
inactive: all assays above

CS(=O)(=O)OCCCCOS(C)(=O)=O
inactive: all assays above

Cc1c(OCC(F)(F)F)ccnc1CS(=O)c1nc2ccccc2[nH]1 (centres undefined)
not listed: DIV14
inactive: all other assays above

CCCCc1ccc2nc(NC(=O)OC)[nH]c2c1
inactive: all assays above

O=C(O)c1cc(=O)c2c(OCC(O)COc3cccc4oc(C(=O)O)cc(=O)c34)cccc2o1
inactive: all assays above

CN(C)CCc1c[nH]c2ccc(Cn3cncn3)cc12
inactive: all assays above

Cc1cc2cc3c(C)cc(=O)oc3c(C)c2o1
inactive: all assays above

CCCCN(CCCC)CCC(O)c1cc2c(Cl)cc(Cl)cc2c2cc(C(F)(F)F)ccc12 (centres undefined)
active: CP286 0.0089 µM | CP291 0.0287 µM | CP297 0.0181 µM | CP305 0.0361 µM | CP315 0.051 µM | CP325 0.0287 µM | CP329 0.051 µM | CP335 0.0081 µM | DFO2036 0.0089 µM

CC(C)(S)[C@@H](N)C(=O)O
inactive: all assays above

Clc1ccc(C(Cn2ccnc2)OCc2ccsc2Cl)c(Cl)c1 (centres undefined)
active: CP286 7.08 µM | CP291 12 µM | CP297 3.79 µM | CP305 12 µM | CP315 15.1 µM | CP325 12 µM | CP329 13.5 µM | CP335 4.78 µM | DFO2036 3.16 µM | DIV14 1.9 µM

COc1ccc(C2(C#N)CCC(C(=O)O)CC2)cc1OC1CCCC1 (centres undefined)
inactive: all assays above

N=C(N=C(N)N)N1CCOCC1
not listed: CP329
inactive: all other assays above

Nc1cc(C(Cl)=C(Cl)Cl)c(S(N)(=O)=O)cc1S(N)(=O)=O
inactive: all assays above

CN1C(C(=O)Nc2ccccn2)=C(O)c2sccc2S1(=O)=O
inactive: all assays above

CC[C@]1(O)C[C@H]2CN(CCc3c([nH]c4ccccc34)[C@@](C(=O)OC)(c3cc4c(cc3OC)N(C=O)[C@H]3[C@@](O)(C(=O)OC)[C@H](OC(C)=O)[C@]5(CC)C=CCN6CC[C@]43[C@@H]65)C2)C1
active: CP286 0.0708 µM | CP291 3.38 µM | CP297 3.01 µM | DFO2036 1.78 µM

CCOC(=O)c1c(C)n(C)c2ccc(O)cc12
inactive: all assays above

CCC1=C(C)CN(C(=O)NCCc2ccc(S(=O)(=O)NC(=O)NC3CCC(C)CC3)cc2)C1=O (centres undefined)
inactive: all assays above

O=C(O)CCNC(=O)c1ccc(N=Nc2ccc(O)c(C(=O)O)c2)cc1
inactive: all assays above

Cc1cc2c(s1)Nc1ccccc1N=C2N1CCN(C)CC1
inactive: all assays above
